This is a sample that favours compounds with a hit; in the whole collection about 3.5% have one here.
Anthrax LF prot = Bacillus anthracis LF protease inhibitors, primary screen, biochemical, multiplex microsphere, MLPCN library; 0.12% of 360,000 active; multiplex microsphere protease cleavage assay; inhibition, % at 10 µM; AID 588501, 2011; Lethal factor (Bacillus anthracis), P15917; note: plate controls were buffer without enzyme for full effect and enzyme alone for no effect
Target sequence (P15917 whole entry, looked up): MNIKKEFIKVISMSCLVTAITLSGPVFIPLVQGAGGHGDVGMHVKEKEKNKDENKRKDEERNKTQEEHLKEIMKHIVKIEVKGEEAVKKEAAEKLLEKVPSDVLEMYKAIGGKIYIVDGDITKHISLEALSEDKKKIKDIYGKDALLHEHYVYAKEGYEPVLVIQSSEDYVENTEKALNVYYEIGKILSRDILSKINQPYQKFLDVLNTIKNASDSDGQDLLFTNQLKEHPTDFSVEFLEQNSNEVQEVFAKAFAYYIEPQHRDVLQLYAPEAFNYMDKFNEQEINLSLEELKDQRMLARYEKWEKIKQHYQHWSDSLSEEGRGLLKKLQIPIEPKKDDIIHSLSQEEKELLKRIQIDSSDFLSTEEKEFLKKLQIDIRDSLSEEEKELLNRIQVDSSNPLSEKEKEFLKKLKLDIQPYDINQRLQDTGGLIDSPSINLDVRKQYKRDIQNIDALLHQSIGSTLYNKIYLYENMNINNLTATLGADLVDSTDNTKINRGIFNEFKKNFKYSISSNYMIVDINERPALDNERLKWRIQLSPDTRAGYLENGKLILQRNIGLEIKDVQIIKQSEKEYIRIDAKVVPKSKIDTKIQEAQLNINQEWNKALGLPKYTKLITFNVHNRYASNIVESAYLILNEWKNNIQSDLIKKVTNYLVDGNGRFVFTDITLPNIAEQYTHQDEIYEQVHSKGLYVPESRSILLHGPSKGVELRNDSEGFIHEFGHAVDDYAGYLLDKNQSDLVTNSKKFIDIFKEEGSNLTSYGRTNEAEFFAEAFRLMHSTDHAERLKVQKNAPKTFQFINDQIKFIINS
Bead autofluor = flagged as autofluorescent in microsphere protease counterscreen; fluorescence intensity (test concentration not listed); 3.1% of 360,000 active; AID 624483; compound autofluorescence counterscreen, microsphere flow cytometry; hits give high values; in the data active = fluorescence intensity above about 16000; inconclusive = no clear call, values can overlap the other calls
BoNT A protease = BoNT/A light chain protease inhibitors, primary screen, biochemical, flow cytometry, MLPCN library. Botulinum neurotoxin type A light chain protease (Clostridium botulinum A str. ATCC 3502). 0.17% of 360,000 active. inhibition, % at 10 µM. multiplex microsphere protease substrate cleavage. AID 588499, 2011; note: plate controls were buffer without enzyme for full effect and enzyme alone for no effect
BJeLR viability = MLPCN primary cell-based screen for lethality selective to Ras in HRASV12 cells; 0.17% of 300,000 active; BJeLR (HRASV12) viability, CellTiter-Glo ATP luminescence, 48 h; inhibition, % (concentration not given with the values); in the data active = inhibition above about 50%; inconclusive = no clear call, values can overlap the other calls
BoNT-F LC inh = BoNT/F light chain protease inhibitors, primary screen, biochemical, flow cytometry, MLPCN library. Multiplex microsphere protease cleavage assay. inhibition, % at 10 µM. 0.22% of 360,000 active; in the data active = inhibition above about 35%, passing the limit was not always enough; inconclusive = no clear call, values can overlap the other calls; note: plate controls were buffer without enzyme for full effect and enzyme alone for no effect
An asterisk follows results filed as active; ? = inconclusive; . = no result shown. Cut-off read from the data, not from the text of the source, unless noted: active = inhibition above about 30%; inconclusive = no clear call, values can overlap the other calls; inactive = below that.

SMILES	Anthrax LF prot	Bead autofluor	BoNT A protease	BJeLR viability	BoNT-F LC inh
CCCCSc1cc(C)nc(N)n1	-4	4257	0	3	4
Cc1cc(C)n2nc(C(=O)OCC(=O)N3CC(C)CC(C)C3)nc2n1 (configuration not stated)	-1	5283	0	-4	4
CCOC(=O)Cn1nc(-c2ccccc2)ccc1=O	-3	23084*	-1	9	-1
Cc1cc2occ(CC(=O)N(C)CC(=O)Nc3ccc(F)cc3)c2cc1C	6	?	6	3	7
CCC(C)(C(=O)NC1CCCC1)N(Cc1ccco1)C(=O)c1ccccn1 (configuration not stated)	2	6142	0	10	-4
CC(C)(C)c1ccc(C(=O)Nc2ccc(C(=O)NCc3cccnc3)cc2)cc1	-1	6545	-2	82*	1
Cc1cc(NC(=O)c2cnn3c(C(F)(F)F)cc(-c4ccc(Br)cc4)nc23)no1	-1	23282*	0	-13	-1
CC(NC(=O)c1ccc(F)cc1)C(c1cccs1)N1CCN(C)CC1 (configuration not stated)	1	21892*	1	6	0
CCOc1ccc2nc(NC(=S)NCc3ccccc3)sc2c1	0	20242*	2	-5	2
CCc1c(C)c2ccc(OCC(=O)OC)cc2oc1=O	-5	17530*	?	-3	-10
COCCn1c(=S)[nH]c2cc(C(=O)N3CCC(C(N)=O)(N4CCCCC4)CC3)ccc2c1=O	-7	22116*	3	.	3
Cc1nnc(-c2cccc(Br)c2)c2cn(-c3ccc(Br)cc3)nc12	-4	17435*	1	-6	10
CCCCNC(=O)C1(C)CCCCN1C(=O)c1ccc(OC)c(C(F)(F)F)c1 (configuration not stated)	-6	3504	0	.	0
Clc1ccc(N2CCN(Cc3ccco3)CC2)cc1	12	3960	0	4	?
Cc1ccc(-c2ccc(=O)n(CC(=O)Nc3cccc(C(=O)N4CCN(C)CC4)c3)n2)cc1	-9	19402*	?	0	2
O=C(O)c1ccc(-n2cc(-c3cc4ccccc4oc3=O)[nH]c2=S)cc1	-7	4721	0	.	-5
CCOC(=O)c1c(C)c(C(=O)NCc2cccnc2)c(C)n1CC	2	20195*	?	1	1
CCc1nnc(NS(=O)(=O)c2ccc(N3C(=O)C4CC=C(Cl)CC4C3=O)cc2)s1 (configuration not stated)	-25	?	1	-1	1
Cc1c(-c2nc(N)nc(Nc3ccccc3F)n2)oc2ccccc12	-4	24893*	-3	.	-3
CCN1CCN(C2=CC3=CC(=C(C#N)C#N)CCC3CC2)CC1 (configuration not stated)	6	30604*	-8	.	48*
CCOc1cc(C2C(C(=O)N3CCCCC3)=C(C)NC3=C2C(=O)CC(C)(C)C3)ccc1O (configuration not stated)	-3	23188*	-1	0	-4
CC(C)(C)c1ccc(C(=O)Nc2c3c(nn2C(C)(C)C)CS(=O)(=O)C3)cc1	-6	?	4	-4	-8
C[C@H]1CCC[C@H](O)CCCCCc2cc(O)cc(O)c2C(=O)O1	0	6177	-1	10	-9
Cc1ccc(-c2csc(=S)n2CC(=O)OCC(=O)NCc2ccco2)cc1	-1	9278	1	3	2
NC(=O)c1cn(C2CCCCC2)c2ccccc2c1=O	14	3613	-2	12	41*
SMILES	Anthrax LF prot	Bead autofluor	BoNT A protease	BJeLR viability	BoNT-F LC inh
COc1cccc(NC(=O)Cn2c(=O)oc3ccccc32)c1	-2	23609*	-1	-7	-2
Oc1ccc(CN2CCc3ccccc3C2)c2cccnc12	-3	16689*	-2	13	-12
CCN1CCCCC(=N/O)/C(=N/O)CCCC1	5	3542	-1	2	38*
NC(=O)c1sc2nc(N3CCCCC3)c3c(c2c1N)CCCC3	4	16416*	0	-5	-3
Cc1nc(Nc2cccc(C(C)O)c2)c2nnn(Cc3ccccc3F)c2n1 (configuration not stated)	-4	3864	0	15	-4
CCCCC(=O)N1CC(=O)Nc2ccc(F)cc2C1c1ccccc1 (configuration not stated)	0	3679	3	-2	-5
O=C(NCc1ccccc1)C1CCCN(C(=O)Nc2ccccc2)C1 (configuration not stated)	-6	20689*	?	.	-5
O=C(CSc1nnc(-c2ccc(O)cc2)n1Cc1ccco1)N1CCc2ccccc2C1	-2	16322*	0	14	-3
C=CCn1c(SCc2c(C)noc2C)nc2sc3c(c2c1=O)CCCC3	-4	10261	-1	-29	-10
COc1cccc(CNC(=O)[C@@H]2CCCN2C(=O)OC(C)(C)C)c1	2	4306	1	.	-3
CCCCNC(=O)c1ccc(CS(=O)(=O)c2ccccc2OC)o1	-11	3117	-3	7	-2
Cc1ccsc1C(=O)N1CCCC(C)(C(=O)O)C1 (configuration not stated)	-5	4047	0	.	1
O=C(OCCN1C(=O)c2cccc3c(N4CCOCC4)ccc(c23)C1=O)c1cccc(Cl)c1	.	.	.	-7	.
COc1cccc(OC)c1C(=O)Nc1ccc(S(=O)(=O)Nc2ncccn2)cc1	.	.	.	-3	.
COc1ccc(N2CCN(CCCNC(=O)c3cc4sccc4n3C)CC2)cc1	-10	8039	-1	8	-7
Cc1ccc(S(=O)(=O)N2CCCC(C(=O)NCCC3=CCCCC3)C2)cc1 (configuration not stated)	-1	21132*	-1	5	-2
O=C(c1ccccc1)N1CCN(Cc2ccccc2C(F)(F)F)CC1	-3	4178	-1	6	-4
CC(=O)Nc1ccc(S(=O)(=O)Nc2ccc(S(=O)(=O)Nc3nc(C)cc(C)n3)cc2)cc1	0	3056	4	0	-4
CCCCn1c(=O)c(C(=O)c2ccccc2)nc2ccccc21	-1	21629*	-7	0	-7
Cc1ccccc1CSCCNC(=O)CSCc1ccc([N+](=O)[O-])cc1	-3	21363*	?	0	0
COc1ccc(NC(=O)CN2CCN(S(=O)(=O)c3ccc(Cl)cc3)CC2)cc1	0	22877*	-2	-9	-3
CCOc1ccc(NC(=O)c2ccco2)cc1	1	24897*	?	7	-5
COCCn1c(N)c(C(=O)NCc2cccs2)c2nc3ccccc3nc21	13	20185*	9	-9	0
COc1cc(OC)cc(-c2c(Sc3ccccc3)c3cc(-c4ccc(SC)cc4)ccc3n2C)c1	1	5955	0	.	9
CC1CN1c1cc2c(c3c1ccn3C)C1CCC2C1 (configuration not stated)	-11	5654	0	.	-14
C[C@H](CO)N1C[C@H](C)[C@@H](CN(C)Cc2ccc(C(=O)O)cc2)Oc2ccc(NS(C)(=O)=O)cc2C1=O	-3	2831	0	.	3
COc1ccccc1Cc1c(-c2ccc(OC)c(OC)c2)nc2cc(C)c(Br)c(C)n12	-16	4221	2	.	-1

Screens from PubChem BioAssay.
